Measurements taken from PubChem BioAssay.
Activity calls are given as the source filed them. Unless noted, how the calls were made is not given here.

What was measured:
[1] = tested on: XIP peptide (Xip251-270) binding; experiment: XIP fragment 251-270 binding compounds – biochemical, small-molecule microarray, fluorescence 635/667 nm, 0.1 µg/mL protein, primary screen (AID 1182); details: fluorescent protein binding, 635 nm, higher = more signal, called active from +8 up or from −8 down
[2] = tested on: XIP peptide (Xip251-270); experiment: compounds binding XIP fragment 251-270 – biochemical, small-molecule microarray, fluorescence 635/667 nm, 0.5 µg/mL protein, primary screen (AID 1183); details: fluorescence 635 nm, higher = more signal
[3] = blood-stage malaria parasite viability loss – strain 3D7, DAPI fluorescence, 100 nL, primary screen (AID 1184);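 further: parasites grown inside human red blood cells in medium with human serum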; details: P. falciparum 3D7 growth, 3 d, higher = more signal
[4] = target: Homeobox protein Hox-A13 (Mus musculus) (UniProt Q62424); experiment: disruptors of Hoxa13 oligonucleotide interaction – biochemical, fluorescence polarization, labeled oligonucleotide, primary screen (AID 1185); details: Hoxa13:DNA binding, 15 min, higher = more signal, called active from +8 up or from −8 down
[5] = blockers of DNA damage checkpoint Chk1 activation – imaging, HeLa, hydroxyurea, phospho-Chk1 antibody, percent positive cells, primary screen (AID 1186); details: hydroxyurea-induced phospho-Chk1 immunofluorescence imaging, higher = more signal
[6] = blockers of DNA damage checkpoint Chk1 activation – imaging, HeLa, hydroxyurea, phospho-Chk1 nuclear intensity, primary screen (AID 1187); details: hydroxyurea-induced phospho-Chk1 immunofluorescence imaging, higher = more signal

Chain of Homeobox protein Hox-A13 (Mus musculus) (Q62424 whole entry, looked up): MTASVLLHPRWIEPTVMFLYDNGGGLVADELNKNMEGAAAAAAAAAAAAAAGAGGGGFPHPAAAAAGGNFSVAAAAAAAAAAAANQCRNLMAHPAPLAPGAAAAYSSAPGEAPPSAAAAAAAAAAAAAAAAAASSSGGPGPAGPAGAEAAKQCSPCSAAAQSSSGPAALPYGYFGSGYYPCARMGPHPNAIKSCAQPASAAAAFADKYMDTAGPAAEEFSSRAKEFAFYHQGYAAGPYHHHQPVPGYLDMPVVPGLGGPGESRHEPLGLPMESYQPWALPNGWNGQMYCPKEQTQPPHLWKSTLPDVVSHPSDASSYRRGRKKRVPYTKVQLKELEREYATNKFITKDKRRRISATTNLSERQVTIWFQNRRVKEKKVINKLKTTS

| SMILES | composite z-score [1] | composite z-score [2] | z-score [3] | z-score [4] | z-score [5] | z-score [6] |
| --- | --- | --- | --- | --- | --- | --- |
| CC(C)Cc1ccc(CN2CC[C@@H](NC(=O)Nc3ccccc3)C2)cc1 | -0.243 (inactive) | -0.238 | -1.51 | 0.339 (inactive) | 0.146 (inactive) | 0.459 (inactive) |
| CCOC(=O)c1ccc(NC(=O)O[C@H]2[C@H](OC(=O)Nc3ccc4c(c3)OCO4)[C@H](OC(=O)Nc3ccc4c(c3)OCO4)[C@@H](OC)O[C@@H]2CO)cc1 | 1.4 (inactive) | 0.863 | -2.28 | -6.83 (inactive) | -0.306 (inactive) | 0.101 (inactive) |
| C[C@@H]1NC(=O)[C@@]23C(=O)N[C@@H](Cc4ccccc4)C2[C@H](C)[C@@]2(C)O[C@H]2C3/C=C/C/C=C\CNC(=O)[C@@H]2CCCN2C1=O (some centres undefined) | -0.85 (inactive) | -0.103 | 0.934 | -3.68 (inactive) | -0.0354 (inactive) | 0.186 (inactive) |
| Cc1ccccc1C(O)C1C=CC2C(=O)N(C)C(=O)C2N1N(c1ccccc1)c1ccccc1 (centres undefined) | -0.0728 (inactive) | 0.649 | 0.548 | -1.17 (inactive) | -0.274 (inactive) | -0.168 (inactive) |
| C=CC[C@]1(C(=O)O)COC(c2ccc(OCCCO)cc2)=N1 | 0.324 (inactive) | 0.614 | -0.12 | -0.685 (inactive) | -0.173 (inactive) | -0.315 (inactive) |
| CC(C)C(=C=CC[C@H](O)c1ccc(OCCO)cc1)C[C@H](O)c1ccccn1 | -0.0991 (inactive) | 0.909 | -2.06 | -5.38 (inactive) | -0.0725 (inactive) | 0.223 (inactive) |
| COCCOC(=O)N1C(=O)[C@@]2(c3cc(C#Cc4ccc(OC)cc4)ccc31)[C@H](C(=O)Nc1nc3ccccc3s1)[C@H]1C(=O)O[C@H](c3ccccc3)[C@H](c3ccccc3)N1[C@@H]2c1ccc(OCCO)cc1 | 0.127 (inactive) | 0.623 | -1.69 | 2.34 (inactive) | 0.0676 (inactive) | 0.0745 (inactive) |
| CN(C)C(=O)[C@]1(CCS(=O)(=O)c2ccccc2)N=C(c2ccc(OCCCO)cc2)O[C@@H]1c1ccccc1N=[N+]=[N-] | 1.1 (inactive) | 0.821 | -2.34 | -3.11 (inactive) | -0.197 (inactive) | -0.447 (inactive) |
| C=CCN1C(=O)[C@@]2(CCS(=O)(=O)c3ccccc3)N=C(c3ccc(OCCCO)cc3)O[C@H]2c2ccccc21 | 0.404 (inactive) | 0.713 | -2.05 | -2.47 (inactive) | -0.477 (inactive) | -0.37 (inactive) |
| CC1CC/C=C\[C@H]2OC34C=CCN(c5ccc(Cl)cc5)C(=O)[C@H]3N(CCCCCO)C(=O)[C@]4(C)C2C(=O)O1 (some centres undefined) | -0.546 (inactive) | -0.613 | -0.396 | -4.96 (inactive) | 1 (inactive) | 0.917 (inactive) |
| CN(C)CCCNC(=O)[C@@]1(c2ccc([N+](=O)[O-])cc2)CC(=O)N(CC23CC4CC(CC(C4)C2)C3)[C@@H]1c1ccc(CO)cc1I | 0.166 (inactive) | 0.86 | -2.16 | 8.34 (active) | -0.449 (inactive) | -0.766 (inactive) |
| CC(C)C[C@@H]1NC(=O)[C@@H]2C[C@H](C(=O)NCCCCCN)[C@H](c3ccc(O)cc3)N2C1=O | 0.0938 (inactive) | 0.725 | 0.179 | -1.88 (inactive) | -0.223 (inactive) | 0.0212 (inactive) |
| [N-]=[N+]=NCc1ccccc1[C@@H]1OC(c2ccc(OCCCO)cc2)=N[C@]1(CCS(=O)(=O)c1ccccc1)C(=O)NCC(O)CO (some centres undefined) | 2.02 (inactive) | 0.831 | -2.26 | -1.52 (inactive) | -0.519 (inactive) | -0.524 (inactive) |
| COC(=O)[C@@]1(Cc2ccc(OC)cc2)[C@H]2c3cc(C(=O)N(C)C)n(Cc4ccc(Cl)c(C(F)(F)F)c4)c3C[C@H]2CN1C(=O)c1ccccc1 | -0.0177 (inactive) | 0.267 | -1.48 | -3.47 (inactive) | 0.472 (inactive) | 0.127 (inactive) |
| [N-]=[N+]=Nc1ccccc1[C@@H]1OC(c2ccc(OCCCO)cc2)=N[C@]1(Cc1ccccc1)C(=O)NCC(O)CO (some centres undefined) | 2.53 (inactive) | 0.747 | -2.14 | -3.18 (inactive) | -0.358 (inactive) | -0.228 (inactive) |
| COC(=O)[C@@]1(Cc2ccccc2)[C@H]2c3cc(C(=O)N(C)C)n(CCc4ccc(O)c(OC)c4)c3C[C@H]2CN1C(=O)c1ccccc1 | 0.132 (inactive) | -0.358 | 0.692 | -0.394 (inactive) | 0.727 (inactive) | 0.652 (inactive) |
| CC=CC(O)C1C=CC2C(=O)N(c3ccccc3)C(=O)C2N1Nc1ccccc1F (centres undefined) | 0.147 (inactive) | 0.744 | -0.48 | -3.7 (inactive) | 0.0921 (inactive) | -0.305 (inactive) |

| SMILES | composite z-score [1] | composite z-score [2] | z-score [3] | z-score [4] | z-score [5] | z-score [6] |
| --- | --- | --- | --- | --- | --- | --- |
| C=C(C)c1cc2c(c(CCCCCC)n1)[Si](C(C)C)(C(C)C)OC2 | -0.525 (inactive) | -0.115 | -0.631 | -1.76 (inactive) | 0.213 (inactive) | 1.53 (inactive) |
| C=CCN1C(=O)[C@@]2(O[C@@H](CCn3cc([C@H](O)c4ccccc4)nn3)[C@H]([Si](C)(C)c3ccc(OC)cc3)[C@H]2C)c2cc(N3CCC3=O)ccc21 | -0.0195 (inactive) | -0.114 | -2.1 | -5.38 (inactive) | -0.108 (inactive) | 0.582 (inactive) |
| CCOc1cc(C(O)C2C=CC3C(=O)N(c4ccccc4)C(=O)C3N2Nc2ccc(C#N)cc2)ccc1O (centres undefined) | 0.186 (inactive) | 0.535 | -0.435 | -4.2 (inactive) | -0.22 (inactive) | -0.0602 (inactive) |
| C=CCNC(=O)[C@@H]1[C@H]2C(=O)O[C@H](c3ccccc3)[C@H](c3ccccc3)N2[C@H](c2ccc(O)cc2)[C@@]12C(=O)N(C(=O)OCCOC)c1ccc(C#CC3(O)CCCCCC3)cc12 | 0.0275 (inactive) | 0.557 | 0.359 | 0.16 (inactive) | -0.209 (inactive) | -0.468 (inactive) |
| CC(C)(C)OC(=O)CC[C@]1(C(=O)NCc2ccccc2)N=C(c2ccc(OCCCO)cc2)O[C@H]1c1ccccc1CN=[N+]=[N-] | 0.333 (inactive) | 0.688 | -2.39 | -1.28 (inactive) | -0.654 (inactive) | -0.865 (inactive) |
| COC(=O)[C@@]1(Cc2ccccc2)[C@H]2c3cc(C(=O)N(C)C)n(Cc4c(CO)[nH]cc(C)c4=O)c3C[C@H]2CN1C(=O)c1ccccc1 | 0.278 (inactive) | 0.3 | -1.16 | -5.3 (inactive) | -0.0454 (inactive) | 0.0707 (inactive) |
| Cc1ccc(S[C@]2(C(=O)NCC(F)(F)F)CC(=O)N(Cc3ccccc3)[C@@H]2c2ccc(CO)cc2I)cc1 | -0.0862 (inactive) | 0.442 | 0.15 | -3.68 (inactive) | 0.475 (inactive) | 0.554 (inactive) |
| C=CCC(OC(C)=O)[C@@H]1[C@@H](N(Cc2cc3ccccc3o2)C(=O)Cc2ccc(F)cc2)c2cc(OCCCO)ccc2N1C(=O)c1ccc2ccccc2c1 (some centres undefined) | -0.231 (inactive) | -0.271 | 1.15 | -1.95 (inactive) | 0.608 (inactive) | 0.308 (inactive) |
| C=C(/C(=C/C[C@@H](OC(C)=O)c1cccc(OCCO)c1)c1cc(C(=O)OC)ccc1OC)C(C)C | -0.139 (inactive) | 0.567 | -3.06 | -5.59 (inactive) | -0.541 (inactive) | -0.42 (inactive) |
| COC(=O)[C@@]1(Cc2ccc(OC)cc2)[C@H]2c3cc(C(=O)N4CCCC4)n(Cc4c(-c5ccccc5)noc4C)c3C[C@H]2CN1C(=O)c1ccccc1 | 2.97 (inactive) | 0.473 | -1.3 | -3.25 (inactive) | -0.279 (inactive) | -0.313 (inactive) |
| CCCCC=C[C@@H](NC(=O)c1ccc(-c2ccccc2)cc1)c1ccccc1 | -0.464 (inactive) | -0.102 | 0.067 | -3.89 (inactive) | -0.85 (inactive) | -1.37 (inactive) |
| CCOC(=O)C1=C[C@@H](c2ccccc2)N(S(=O)(=O)c2ccc(C)cc2)[C@H]1c1ccccc1Cl | 0.566 (inactive) | 0.307 | -2.02 | 0.552 (inactive) | -0.339 (inactive) | -0.865 (inactive) |
| COc1cc2c(cc1OC)CN(C(=O)[C@@H]1[C@H]3C(=O)O[C@H](c4ccccc4)[C@H](c4ccccc4)N3[C@H](c3ccc(OCCO)cc3)[C@@]13C(=O)Nc1ccc(C#CC4(O)CCCCCC4)cc13)CC2 | 0.784 (inactive) | 0.684 | -2.06 | 3.75 (inactive) | -0.124 (inactive) | 0.041 (inactive) |
| CCCCCCc1nc(C2CC2)cc2c1[Si](C(C)C)(C(C)C)OC2 | -0.18 (inactive) | 0.259 | -1.47 | 0.321 (inactive) | -0.186 (inactive) | -0.0437 (inactive) |
| COCCCNC(=O)[C@]1(CCS(=O)(=O)c2ccccc2)N=C(c2ccc(OCCCO)cc2)O[C@@H]1c1ccccc1CN=[N+]=[N-] | 1.51 (inactive) | 0.814 | -2.3 | -3.61 (inactive) | -0.684 (inactive) | -0.618 (inactive) |
| CCOC(=O)C[C@H]1[C@H](OC(=O)c2cc3ccccc3oc2=O)[C@@H](NC(=O)c2ccc(-c3ccccc3)cc2)c2cc(OCCCO)ccc2N1C(=O)c1ccccc1 | 0.411 (inactive) | 0.701 | -1.95 | 0.455 (inactive) | 0.443 (inactive) | 0.769 (inactive) |
| COc1cc(OC)c(C(O)C2C=CC3C(=O)N(c4ccccc4)C(=O)C3N2Nc2ccccc2)cc1Br (centres undefined) | 1.02 (inactive) | 0.577 | 0.0461 | -3.38 (inactive) | -0.754 (inactive) | -0.747 (inactive) |
